# Only some compounds are listed: those with a hit (about 4.8% of all), similar ones and a draw of the others.
# SKKanGAS inh = S. pyogenes SKKanGAS growth inhibitors in kanamycin, primary screen, streptokinase expression inhibitor project, SKKanGAS strain, BacTiter-Glo luminescence | 6 h | inhibition, % at 7.5 µM | actives 1.3% (n = 300,000) | AID 1662, 2009;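 active = mean replicate score, as percent of positive control median, at least 50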;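 note: strain carries kanamycin resistance gene driven by streptokinase promoter and grows in 40 µg/ml kanamycin; loss of luminescence reflects streptokinase promoter inhibition or plain growth inhibition; 0% = median of DMSO wells and 100% = positive control at its reference dose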
# TIM10 inh = growth inhibitors of isogenic TIM10 control yeast, primary screen, counter-screen for tim10-1 yeast inhibitor project, luminescence, uHTS; S. cerevisiae TIM10 strain growth, BacTiter-Glo luminescence, 24 h; AID 463195, 2010; actives 1.4% (n = 330,000); inhibition, % at 10 µM;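 active = inhibition of 40% or more at the single tested concentration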;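 note: wild-type TIM10 isogenic control strain grown at permissive 25 °C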
# NALP1 inh = NALP1 inflammasome inhibitors in reconstituted yeast, colorimetric, S. cerevisiae, triplicate retest; inhibition, % at 10 µM; S. cerevisiae NALP1/ASC/caspase-1 growth, X-gal OD620, 72 h; actives 0.61% (n = 280,000); AID 2071, 2009; in the data active = inhibition mostly above about 24%, no sharp cut-off; inactive = mostly below about 32%
# PfHsp90 set2 = growth inhibition of PfHsp90-expressing yeast, primary screen, antimalarial PfHsp90 inhibitor project, S. cerevisiae, BacTiter-Glo luminescence, single point, set 2; inhibition, % at 9.4 µM; actives 0.32% (n = 310,000); BacTiter-Glo ATP, 48 h; yeast lacking PDR1 and PDR3 efflux regulators;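 active = every replicate shows inhibition above about 80%, whatever the replicate mean, limit read from the data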;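 note: 0% = DMSO neutral controls and 100% = 20 µM radicicol positive controls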
# tim23-1 inh = growth inhibitors of tim23-1 mutant yeast, primary screen, luminescence, uHTS. S. cerevisiae tim23-1 growth, BacTiter-Glo luminescence, 24 h. inhibition, % at 20 µM. actives 1.3% (n = 330,000). AID 463212, 2010;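 active = growth inhibition of the mutant yeast at or above 50%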;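 note: temperature-sensitive mutant grown at 25 °C; plate controls were DMSO-treated mutant yeast for no effect and medium wells lacking yeast for full effect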
# tim10-1 inh = growth inhibitors of tim10-1 mutant yeast, primary screen, luminescence, uHTS. AID 463190, 2010. actives 2.2% (n = 330,000). S. cerevisiae tim10-1 ts strain growth, BacTiter-Glo, 24 h. inhibition, % at 20 µM;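 active = inhibition of at least 40%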;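 note: mutant grown at 25 °C; 0% = DMSO wells with yeast and 100% = wells holding no yeast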
# tim10-1 conf = growth inhibitors of tim10-1 mutant yeast, confirmation, single concentration, luminescence, S. cerevisiae; AID 463213, 2010; S. cerevisiae tim10-1 ts strain growth, BacTiter-Glo, 24 h; actives 56% (n = 7,400); shares compounds with tim10-1 inh; inhibition, % at 20 µM;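 active = inhibition of yeast growth at or above a set limit in either of two repeat tests at 20 µM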;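 note: tim10-1 mutant grown at permissive 25 °C to find synthetic lethal compounds; 0% = DMSO yeast wells and 100% = medium wells without yeast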
# Active calls of the source: *; x = no result shown.
SMILES,SKKanGAS inh,TIM10 inh,NALP1 inh,PfHsp90 set2,tim23-1 inh,tim10-1 inh,tim10-1 conf
Cc1c(C(=O)Nc2nccs2)oc2ccc(F)cc12,x,-6,x,-8,-11,-1,x
CCc1cccc(CC)c1NC(=O)COC(=O)c1ccccc1-c1nc2ccccc2s1,8,10,x,0,26,44*,19
O=c1oc2cc(O)c(Cl)cc2c2ccccc12,4,6,32,-3,18,5,x
COc1ccc(OCCNC(=O)c2cccc(Oc3ccc(C(F)(F)F)cc3[N+](=O)[O-])c2)cc1,6,6,16,-28,0,23,x
COc1ccc(-c2csc(NC(=O)CSCC(=O)Nc3cc(C)on3)n2)cc1,x,8,x,-3,7,1,x
O=c1c2ccccc2ncn1CCCOc1ccccc1[N+](=O)[O-],-10,-5,-3,13,12,4,x
Cc1ccccc1C(=O)Nc1ccccc1C(=O)NCc1ccccc1,5,25,11,-14,30,43*,36*
c1ccc(-c2noc(C3CCC3)n2)nc1,-1,13,x,x,14,4,x
CCOc1ccc(OCc2ccc(C(=O)N3CCCC(C)C3)cc2)cc1 (stereo not given),-7,7,0,-10,33,41*,17
O=C(Nc1nc(-c2cc(Cl)sc2Cl)cs1)c1ccccc1,22,25,-6,x,40,44*,28
CCCn1c2c(c(O)c(C(=O)Nc3nccs3)c1=O)CCCC2,18,19,7,-2,31,23,x
CCC(C)(C)c1ccc(Oc2cccc(C(=O)O)c2)cc1,12,-2,10,1,22,97*,21
Cc1ccc(-n2[nH]c(C)c(C=Nc3cc(C)ccn3)c2=O)cc1,10,8,-4,52,16,22,x
COc1ccc(-n2ncc3c2CC(C)(C)CC3NC(=O)c2oc(C)cc2C)cc1 (stereo not given),1,14,1,-29,36,44*,11
COCCn1c(-c2ccc(OC)cc2)cnc1SCC(=O)Nc1cccc2ccccc12,-8,-9,34,3,26,45*,9
COc1ccc(N(C)S(=O)(=O)c2cccc(C(=O)OC(C)C(=O)NC3CCCCC3C)c2)cc1 (stereo not given),3,21,x,2,17,9,x
Cc1cc(C)c2c3c(sc2n1)C(=O)N(C)CC(=O)N3,9,-15,7,23,-2,0,x
CSCc1ccc(C(=O)NC2CC(C)(C)Cc3c2cnn3-c2ccc(F)cc2)o1 (stereo not given),1,25,-9,19,38,41*,13
CNCCCC1c2ccccc2C=Cc2ccccc21,-2,5,25,10,-11,13,x
O=C(C1CCN(S(=O)(=O)c2cccc3nsnc23)CC1)N1CC=C(c2ccccc2)CC1,4,12,15,10,10,43*,21
Cc1cc(SCC(=O)N/N=C/c2ccc(O)c(O)c2)nc2ccccc12,-1,-10,14,-4,11,-2,x
Cc1ccc(-c2nc(C(=O)NCCCN3CCOCC3)cc3c2[nH]c2ccccc23)cc1,10,18,10,x,26,40*,32*
CC1CCCC2(C1)NC(=S)c1c(sc3c1CCCC3)N2 (stereo not given),16,12,-3,5,31,42*,23
O=C(Nc1ccc(C(=O)Oc2ccccc2)c(O)c1)c1ccccc1,15,-3,14,10,0,-12,x
OCCn1c(-c2ccc3c(c2)OCO3)csc1=Nc1ccccc1,9,25,x,53,44,48*,33*
SMILES,SKKanGAS inh,TIM10 inh,NALP1 inh,PfHsp90 set2,tim23-1 inh,tim10-1 inh,tim10-1 conf
O=C(Cn1c(=O)c2cccn2c2cccnc21)N1CCN(c2ccc(Cl)cc2)CC1,-5,12,34,-9,38,43*,-14
O=[N+]([O-])c1ccc(O)c(C=Nc2ccc3oc(Cc4ccc(Cl)cc4)nc3c2)c1,11,25,17,x,34,22,x
CC(C)N1CCc2c(sc(NC(=O)c3ccc4ccccc4c3)c2C(N)=O)C1,6,19,16,7,40,13,x
CC(C)N1C(=O)C(Cc2nc3ccccc3c(=O)n2-c2ccccc2)c2ccccc21 (stereo not given),16,39,15,-7,45,15,x
COc1ccc(-c2cc3nc4c(c(N5CCC6(CC5)OCCO6)n3n2)CCC4)cc1,7,32,8,17,40,47*,33*
Cc1cc(Nc2nc3ccccc3nc2Cl)n(-c2ccccc2)n1,-2,31,-4,-17,38,40,23
COc1ccc(NC(=O)C2CCN(S(=O)(=O)c3cccc4cccnc34)CC2)cc1,3,3,22,-11,0,-11,x
Cc1ccc(NC(=S)Nc2ccc(OC(F)F)c(Cl)c2)cc1Cl,11,x,6,8,x,x,x
O=C(CSc1nnnn1-c1ccccc1)Nc1ncc2c(n1)CC(c1ccccc1)CC2=O (stereo not given),0,-3,6,10,-4,-3,x
O=C(Nc1ccc(S(=O)(=O)N2CCOCC2)cc1)c1c(F)cccc1F,9,23,6,2,13,-1,x
CC(C)(C)NC(=O)Nc1ccc(F)c(Cl)c1,5,29,0,-4,35,46*,44*
CC(=O)Nc1sc2c(c1C#N)CCC(C)C2 (stereo not given),-1,9,7,-32,16,20,x
CC1CC(=S)Nc2ccccc2S1 (stereo not given),3,1,-49,7,-11,26,x
Cc1cccc2c(N=O)c(O)n(CCc3ccccc3)c12,-2,20,8,-3,38,41*,7
Cc1ccc2c(c1)c(/C=C/c1cc[n+](C)cc1)c(C)n2C,-2,18,7,11,-3,16,x
CC(C)(C)c1ccc(OC(=O)CN2C(=O)C3C4CCC(C4)C3C2=O)cc1 (stereo not given),3,24,4,-56,26,42*,26
CCCOc1c(OC)cc(Cl)cc1C1NC(=O)NC(C)=C1C(=O)NCc1ccccc1 (stereo not given),6,8,3,3,-2,23,x
Cc1ccc(SCc2[nH]nc3c2C(c2ccc(C)o2)C(C#N)=C(N)O3)cc1 (stereo not given),x,23,10,0,41,42*,38*
CC(=O)Oc1oc(-c2ccccc2)nc1/C=N/c1ccccn1,3,26,19,19,43,29,x

# Assay outcomes (PubChem)
